# hcGAS inh – Primary biochemical luminescence assay for human cyclic GMP-AMP synthase inhibitors; recombinant h-cGAS, ATP depletion, Kinase-Glo luminescence; inhibition, % at 12.5 µM; 290,000 compounds, 0.081% hits; AID 1259398, 2018;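 also: 0% = vehicle reaction and 100% = reaction without DNA for no activity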
# Target sequence (Q8N884 whole entry, looked up): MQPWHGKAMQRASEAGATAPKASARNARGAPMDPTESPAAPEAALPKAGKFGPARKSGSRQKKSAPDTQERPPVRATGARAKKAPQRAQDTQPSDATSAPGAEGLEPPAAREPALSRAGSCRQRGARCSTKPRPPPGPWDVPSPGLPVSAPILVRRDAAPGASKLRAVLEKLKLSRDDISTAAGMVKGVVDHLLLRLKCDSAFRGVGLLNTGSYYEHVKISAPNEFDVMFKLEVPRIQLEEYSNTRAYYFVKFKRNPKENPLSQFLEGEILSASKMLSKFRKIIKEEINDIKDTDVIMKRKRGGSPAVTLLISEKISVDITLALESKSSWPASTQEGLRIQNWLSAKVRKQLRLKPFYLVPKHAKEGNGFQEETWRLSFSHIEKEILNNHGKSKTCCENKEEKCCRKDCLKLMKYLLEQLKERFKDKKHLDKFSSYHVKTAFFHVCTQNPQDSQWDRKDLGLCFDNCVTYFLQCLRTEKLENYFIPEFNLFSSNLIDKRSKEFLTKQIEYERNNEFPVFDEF
# mcGAS lum – cyclic GMP-AMP synthase inhibitors, mouse, primary biochemical chemiluminescence. inhibition, % at 12.5 µM. AID 1259399, 2018. 160,000 compounds, 0.15% hits. Q8C6L5. recombinant cGAS, Kinase-Glo ATP depletion luminescence;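 also: 0% = negative control wells and 100% = reference inhibitor with no enzyme activity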
# NPYLR7 agonist – agonists of mosquito NPYLR7 receptor, primary screen, cell-based, Aedes aegypti, calcium fluorescence, mosquito biting behavior; HEK293T NPYLR7/Galpha15, GCaMP6s calcium fluorescence; activation, % at 10 µM; 270,000 compounds, 0.15% hits; AID 1259423, 2018; in the data active = activation above about 40%;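 also: 0% = vehicle and 100% = reference agonist at the receptor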
# The depositor's hits bear a star; x = no result given; ! = not confirmed by another sample. In the library only some 0.24% were active in any assay of this set; here they are far more common. Rule as the data show it, unless noted: active = inhibition above about 40%; inactive = the rest.
SMILES,hcGAS inh,mcGAS lum,NPYLR7 agonist
CN(C)c1ccc(/C=C2/C(=O)NC(=O)N(Cc3ccccc3)C2=O)cc1,11.0,-3.1,4.9
COc1ccc(-c2cccc(-c3ccc(NC(=O)c4oc5ccccc5c4C)cc3)n2)cc1,-2.7,-6.1,42.7*
COc1ccc(NC(=O)CN2C(=O)c3ccccc3NC23CCN(C)CC3)cn1,-12.0,x,49.4*
O=C(c1nccc2ccccc12)N1CCN(CC2CCCC2)CC1,-3.5,x,125.6*
N#CC1C(=N)Oc2cc(O)ccc2C1c1ccncc1 (configuration not stated),-7.9,-1.4,85.0*
O=C(Cc1ccccc1)NCCSc1ncc(-c2ccc(F)cc2)[nH]1,-4.0,-6.5,1.3
O=C(O)CN1C(=O)C(=C2C(=O)N(CC(=O)O)c3ccccc32)SC1=S,-8.3,-1.3,0.9
C#CCN1C(=O)SC(=Cc2ccc(N3CCCCC3)o2)C1=O,-7.5,-3.3,121.9*
COc1ccccc1Oc1ncccc1CNCc1cc2ccccc2o1,-11.6,x,15.5
C#CCOCC(O)CN(Cc1ccccc1C)C1CC1 (configuration not stated),-4.2,-1.8,15.7
O=c1c(N=Nc2ccccc2Cl)c(-c2ccccc2)[nH]n1-c1nc(-c2ccccc2)cs1,22.3,3.3,7.8
O=C(NCCc1cccc(F)c1)c1ccc(CSc2ccc3ccccc3n2)cc1,-3.7,-6.0,-3.6
Cc1ccc(NC(=O)Cn2c(=O)n(Cc3ccco3)c(=O)c3sc4ccccc4c32)cc1,-4.4,-10.0,2.2
CN(C)c1ccc(/C=C2/SC(=S)N(CC(=O)O)C2=O)cc1,2.7,-8.1,70.8*
O=C(O)c1[nH]ncc1CN1CCCN(Cc2ccccc2F)CC1,-3.1,x,19.4
CCOC(=O)C1(CCc2ccccc2)CCN(C(=O)Nc2ccccc2C(=O)OC)CC1,2.3,-7.7,x
NC(=O)N/N=C\c1c[nH]c2ccccc12,1.3,0.1,-6.1
CC(C)Nc1ccc(NS(=O)(=O)NCc2ccccc2)cn1,-7.8,x,63.5*
Cc1nn(-c2ccc(F)cc2)c(C)c1CNC(C)Cn1cncn1 (configuration not stated),-6.8,x,2.7
COc1ccc(NC(=O)CCC(=O)N2CCc3ccccc3C2)cn1,-4.4,-4.1,-3.9
O=C(CN1CCOCC1)N1N=C(c2ccc(Br)cc2)CC1c1nc2ccccc2[nH]1 (configuration not stated),-5.3,-4.9,8.9
Cc1cc(O)c(CN2CCN(C)CC2)c2c1C(=O)/C(=C/c1cc3cc(Br)ccc3o1)O2,-8.5,-7.4,4.4
O=C1/C(=C/c2cccc(Cl)c2)Oc2c1ccc(O)c2CN1CCN(CCO)CC1,15.0,12.3,50.4*
CC1=NN(c2cccc(C(=O)O)c2)C(=O)/C1=C\c1ccc(-c2ccccc2C(=O)O)o1,-6.0,63.6*,-3.7
CC(=O)Oc1cc2oc(=O)c(Cl)c(C)c2cc1Cl,72.2*,29.0,-1.1
SMILES,hcGAS inh,mcGAS lum,NPYLR7 agonist
Nc1nnc(C2CC/C(=C/c3ccc(Cl)cc3Cl)C2=O)s1 (configuration not stated),-0.6,2.0,3.6
COc1cccc(C(=O)CSc2nnnn2-c2cc(C)cc(C)c2)c1,-3.7,-7.7,0.6
CC(=O)Nc1c(-c2cc(C)cc(C)c2)nc2cc(C)ccn12,-0.3,0.8,-3.8
Cc1cc(O)c(CN2CCCC2)c2c1C(=O)/C(=C/c1cc3ccccc3o1)O2,-2.9,-2.2,57.2*
N=C1/C(=C\c2ccc(Br)o2)C(=O)N=C2SC(Cc3cccs3)=NN12,33.3,x,-2.7
N#CC(C#N)=CC(=N)C(C#N)c1cc(O)c(O)c(O)c1 (configuration not stated),12.4,51.1*,6.8
O=C(CCc1nc2ccccc2[nH]1)N(Cc1ccsc1)CC1CCCO1 (configuration not stated),-6.5,-10.5,-1.2
CC(C)CC(C)NC(=O)c1cccnc1Oc1cccc([N+](=O)[O-])c1 (configuration not stated),-3.0,-5.4,18.7
COc1cc([N+](=O)[O-])ccc1-c1ccc(/C=C2/NC(=S)NC2=O)o1,-2.9,-1.0,0.8
Cc1ccc(NC(=O)NC(C)c2ccc(-n3ccnc3)cc2)cc1 (configuration not stated),-3.3,x,-1.2
COc1cc(F)c(-c2nccn2CCC2CCCCO2)cc1OC (configuration not stated),1.1,x,2.3
CC(C)(C)/[N+]([O-])=C/c1ccc(S(=O)(=O)O)cc1S(=O)(=O)O,-3.2,x,-9.7
O=c1oc(C=Cc2ccco2)nc2sc3c(c12)CCCC3,-7.9,x,-1.9
O=C(Sc1cccc2cccnc12)c1ccccc1Cl,59.8*,43.9*,-6.7
COc1cc(/C=C2/SC(=S)N(CC(=O)O)C2=O)cc(Br)c1O,-11.6,-4.2,-0.5
COc1cccc(CN2COc3ccc4c(c3C2)O/C(=C\c2ccncc2)C4=O)c1,5.0,11.2,66.4*
O=[N+]([O-])c1cccc(C=Nn2cnc3ccccc32)c1,1.0,-1.8,-3.9
O=C1/C(=C/c2csnn2)COc2c1ccc(Cl)c2Cl,-6.6,x,-2.2
O=C(Nc1ccccc1F)c1ccc2c(c1)S(=O)(=O)Nc1ncnn1-2,-1.3,-8.4,-8.1
Cc1c2c(nc3cc4c(cc13)OCO4)CCc1ccccc1-2,46.7*,x,1.8
CN1C(=S)N(CCCN2CCOCC2)C(=O)/C1=C\c1ccc2c(c1)OCO2,-5.7,-6.9,17.4
Cn1nc(-c2ccc(F)cc2)nc2c(=O)n(C)c(=O)nc1-2,25.7,67.3*,2.2
Cc1cc(C=C2SC(=Nc3ccc(Cl)cc3)NC2=O)c(C)n1-c1ccc(S(N)(=O)=O)cc1,1.6,1.0,-1.3
CCOc1ccc(-c2cc(-c3nc(-c4ccc(OC)cc4)no3)[nH]n2)cc1,-8.1,-8.4,3.4
COc1ccc(C)cc1NC(C)c1nc2ccccc2n1C(F)F (configuration not stated),-9.8,x,6.0
SMILES,hcGAS inh,mcGAS lum,NPYLR7 agonist
CCN1C(=O)/C(=C\c2ccc(-c3ccccc3C(=O)O)o2)N(CC)C1=S,-7.4,-7.7,-0.6
Cc1ccc(N(CCC#N)C(=O)CN2CCCc3ccccc32)cc1C,-6.0,-17.4,22.3
Cc1ccc(CN(Cc2ccc3c(c2)OCO3)C(=O)CN(CC2CCCO2)C(=O)Nc2ccc(F)cc2F)o1 (configuration not stated),-3.7,-3.4,11.7
CCN1CCN(Cc2c(O)cc(C)c3c2O/C(=C\c2ccco2)C3=O)CC1,-1.1,-5.7,64.9*
CC(CC(=O)Nc1ccc(Br)cc1)n1cncn1 (configuration not stated),-7.0,x,4.4
Cc1cc(O)c(CN2CCN(CCO)CC2)c2c1C(=O)/C(=C/c1cccs1)O2,-3.9,-7.2,27.9
NCCc1ccc(O)c(O)c1,-8.7,-7.6,10.4
COc1ccc(C)cc1NC(=O)Cn1cnc2cc(Cl)ccc2c1=O,-4.3,x,-4.4
Cc1nc(N(C)C)cc(N2CCN(C(=O)C3CCCCC3)CC2)n1,-11.4,-5.8,x
O=C(NCCN1CCCC1)C1(c2ccc(F)cc2)CCOCC1,-16.4,x,1.4

# Bioassay records deposited in PubChem by Fisher Drug Discovery Resource Center.
